# High-throughput results deposited in PubChem by several laboratories.
# Most compounds without a hit are left out; they make up all but 2.7% or so of the library.
# FAS TE block – FAS thioesterase domain inhibitors, primary screen, biochemical, fluorescence intensity, uHTS; Fatty acid synthase (Homo sapiens), P49327; recombinant FAS-TE, OMFH fluorogenic substrate, fluorescence endpoint; inhibition, % at 15 µM; 360,000 compounds, 0.67% hits; AID 602261, 2012;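 active means compounds whose normalised, plate-corrected inhibition of enzyme fluorescence in the single-dose primary screen is 50% or more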;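 further: 0% = DMSO with enzyme and 100% = substrate without enzyme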
# KLK7 zymogen act – proKLK7 zymogen activators, primary screen, biochemical, fluorescence intensity. activation, % at 7 µM. 370,000 compounds, 0.9% hits. AID 652039, 2013. Kallikrein-7 (Homo sapiens), P49862. purified proKLK7, EDANS-DABCYL substrate fluorescence; 100% is mature enzyme control, 0% vehicle;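 active means activation above the mean of all tested compounds plus 3 SD, computed per campaign excluding outliers beyond control limits, cut at about 13% in these data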
# Neddylation inh – inhibitors of cullin neddylation, primary screen, biochemical, TR-FRET, uHTS, NAE and Ubc12. NEDD8-conjugating enzyme Ubc12 (Homo sapiens) + NEDD8-activating enzyme E1 regulatory …. calls only at 25 µM. 360,000 compounds, 0.58% hits. AID 651699, 2012; in the data active means inhibition above about 36%
# PfG6PD inh – PfG6PD enzyme inhibitors, primary screen, biochemical, fluorescence intensity, uHTS; glucose-6-phosphate dehydrogenase-6-phosphogluconolactonase (Plasmodium falciparum 3D7); PfGluPho enzyme, NADPH resazurin-diaphorase fluorescence; inhibition, % at 20 µM; 350,000 compounds, 0.78% hits; AID 504690, 2011;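 active means inhibition reaching at least a set limit at 20 µM in the primary screen, cut at about 59% in these data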;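 further: 0% = DMSO wells with substrate and 100% = DMSO wells lacking glucose-6-phosphate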
# proKLK7 act conf – proKLK7 zymogen activators, confirmation, biochemical, fluorescence intensity, triplicate; shares compounds with KLK7 zymogen act; purified proKLK7, EDANS-DABCYL substrate fluorescence; scaled: vehicle 0, mature enzyme 100; activation, % at 7 µM; 3,200 compounds, 68% hits;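 active means activation, as change over the incubation, above the mean of all tested compounds plus 3 SD, cut at about 13% in these data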
# EDANS interfere – EDANS-DABCYL substrate optical interference, artefact control for kallikrein-7 zymogen activator project, biochemical, fluorescence intensity, high throughput; shares compounds with KLK7 zymogen act; no enzyme, 4 h; solvent 0%, active enzyme control 100%; activation, % at 7 µM; 3,200 compounds, 80% hits; AID 686952, 2013;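 active means activation above the all-compound mean plus 3 SD, ignoring values outside control-based bounds, cut at about 4.8% in these data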;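 further: value is the 4 h activation minus the activation read at time zero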
# * marks the source's active call; other numbers are inactive results; i = inactive; / = no result given.
SMILES,FAS TE block,KLK7 zymogen act,Neddylation inh,PfG6PD inh,proKLK7 act conf,EDANS interfere
Nc1ccc2c(C(F)(F)F)cc(C(F)(F)F)nc2n1,-1.8,38.1*,/,1.7,46.9*,42.2*
O=C(NCc1nnc(SCC(=O)N2CCCC2)o1)c1ccccc1F,-6.3,62.0*,i,7.3,0.4,0.7
COc1cc(OC)c(N(C)S(=O)(=O)c2cccc(C(=O)OCC(=O)c3c[nH]c4ccccc34)c2)cc1Cl,36.3,-1.6,i,7.3,/,/
Cc1cc(C)n2c(SCC(=O)Nc3ncc(C(F)(F)F)cc3Cl)nnc2n1,-2.3,0.1,i,3.3,/,/
OC[C@@H]1[C@@H](c2ccc(Cl)cc2)C(c2ccc(F)cc2)=NN1c1ccccc1,30.5,-88.8,/,41.1,/,/
Cc1oc2c(CN(C)C)c(O)ccc2c(=O)c1-c1ccc2ccccc2n1,-3.7,-0.3,i,6.7,/,/
O=c1ccc2ccc(O)cc2o1,-8.1,50.8*,i,4.0,63.6*,69.8*
Cc1ccc(S(=O)(=O)c2cc3ccccc3oc2=O)cc1,-7.1,-0.9,i,9.4,/,/
O=C(Nc1cccnc1)c1ccccc1O,-4.4,0.2,i,6.4,/,/
O=S1(=O)c2c(NCc3ccco3)cccc2Oc2ccccc2CN1Cc1cn(Cc2ccc(F)cc2)nn1,/,-2.3,/,/,/,/
COc1ccc(OC)c(S(=O)(=O)N2CCCC(C(=O)Nc3c(C)n(C)n(-c4ccccc4)c3=O)C2)c1 (stereo unspecified),/,-0.6,/,/,/,/
O=C(Nc1c(-c2ccc(C(F)(F)F)cc2)nc2ncccn12)C1CC1,/,27.2*,/,/,29.3*,26.7*
Cc1cc(NCCN2CCOCC2)n2c(nc3ccccc32)c1C#N,-2.6,16.0*,/,-4.4,-97.2,-170.0
CC(C)CCN(C)C1CCN(C(=O)Nc2ccccc2)CC1,/,-0.2,/,/,/,/
O=C(COC(=O)c1cc(-c2ccccc2)nc2ccccc12)NC1CC1,6.7,-4.1,i,-9.0,/,/
CN1[C@@H](Cc2ccccc2)COc2cccc(F)c2S1(=O)=O,/,0.4,/,/,/,/
Cn1c(=O)c2cc(NC(=S)NC3CC3)ccc2n1Cc1ccccc1,-4.6,16.3*,/,/,10.3,13.8*
NC(=S)NN=Cc1nccc2c(C(F)(F)F)cccc12,-1.7,2.2,i,16.9,/,/
Cn1c(C(=O)N2CCc3ccccc3C2)cc2c(=O)n3ccccc3nc21,-0.8,15.8*,/,-7.5,-32.9,-26.3
CCN(CC)c1ccc(/C=C/c2ccc3ccc(OC)cc3[n+]2CC)cc1,-1.1,0.7,i,0.8,/,/
CCc1nc2c(OCC(=O)c3ccc(Cl)cc3Cl)cccn2c1N(C)C(=O)COc1ccccc1,13.1,1.1,i,/,/,/
CCc1c(C)nc(SCC(=O)CC(=O)OC(C)C)c(C#N)c1C,30.1,48.2*,i,8.4,26.5*,24.1*
COC(=O)C[C@H]1CC[C@H]2[C@H](COc3ccc(NC(=O)Nc4ccccc4F)cc3C(=O)N2C)O1,/,0.7,/,/,/,/
Cc1cc2c(nc1C)CCCN2Cc1ccccn1,/,15.0*,/,/,-4.0,-6.6
COc1cccc(-c2cc(C(F)(F)F)c(C#N)c(=O)[nH]2)c1,-5.7,16.7*,/,-4.3,39.6*,51.4*
COc1ccc(Cl)cc1C(=O)Nc1nc2ccccc2[nH]1,-0.4,27.2*,i,27.8,-3.2,-14.7
CC(C)N1CC=C2C(C#N)=C(N)C(C#N)(C#N)C(c3ccccc3)C2C1 (stereo unspecified),-12.6,16.0*,i,8.0,29.1*,27.9*
CN1CCCC1CCNc1ccc2c(=O)c3ccccc3oc2c1 (stereo unspecified),-9.2,76.2*,i,-3.3,71.7*,80.0*
CCCCn1cnc2c(c1=O)c1nc3ccccc3nc1n2Cc1ccc2c(c1)OCO2,-2.0,0.1,i,-6.6,/,/
